Consider five targets from the supplement of paper PMC6411743.

± gives the standard deviation of the averaged measurements. Of roughly 5,400 targets only a part is listed; those with the largest changes were picked by preference.

Compound in the assay: Nc1nc2c(ncn2[C@@H]2O[C@H](COP(=O)(O)OP(=O)(O)OP(=O)(O)O)[C@@H](O)[C@H]2O)c(=O)[nH]1 [guanosine triphosphate]
The experiment in a line: NP40-soluble protein abundance relative to vehicle (solubility fold change) (ratio); higher = more soluble protein in presence of GTP. How it is done:
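Solubility proteome profiling in Jurkat crude lysate. Lysate was treated with Mg-GTP (0.1-10 mM) for 10 min at room temperature and 3 min at 37 °C, then solubilised with 0.8% NP40 and benzonase, followed by ultracentrifugation. Proteins were quantified by TMT10 LC-MS/MS; the value is the NP40-soluble abundance relative to the NP40-processed vehicle, from 3 independent experiments.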

UniProt Q9UBV8, sequence (Q9UBV8 whole entry): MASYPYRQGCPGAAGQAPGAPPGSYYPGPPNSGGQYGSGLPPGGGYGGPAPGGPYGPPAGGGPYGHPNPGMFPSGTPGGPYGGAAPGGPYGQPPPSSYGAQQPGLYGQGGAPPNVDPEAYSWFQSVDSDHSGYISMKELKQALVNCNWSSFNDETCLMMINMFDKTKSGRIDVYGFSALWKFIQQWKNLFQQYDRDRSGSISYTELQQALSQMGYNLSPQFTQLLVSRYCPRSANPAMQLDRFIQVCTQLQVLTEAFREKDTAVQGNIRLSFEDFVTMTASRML
UniProt Q9UII2, sequence (Q9UII2 whole entry): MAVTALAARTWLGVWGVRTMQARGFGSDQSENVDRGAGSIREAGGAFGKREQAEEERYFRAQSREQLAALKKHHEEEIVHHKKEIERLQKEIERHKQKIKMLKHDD
UniProt Q9NVG8, sequence (Q9NVG8 whole entry): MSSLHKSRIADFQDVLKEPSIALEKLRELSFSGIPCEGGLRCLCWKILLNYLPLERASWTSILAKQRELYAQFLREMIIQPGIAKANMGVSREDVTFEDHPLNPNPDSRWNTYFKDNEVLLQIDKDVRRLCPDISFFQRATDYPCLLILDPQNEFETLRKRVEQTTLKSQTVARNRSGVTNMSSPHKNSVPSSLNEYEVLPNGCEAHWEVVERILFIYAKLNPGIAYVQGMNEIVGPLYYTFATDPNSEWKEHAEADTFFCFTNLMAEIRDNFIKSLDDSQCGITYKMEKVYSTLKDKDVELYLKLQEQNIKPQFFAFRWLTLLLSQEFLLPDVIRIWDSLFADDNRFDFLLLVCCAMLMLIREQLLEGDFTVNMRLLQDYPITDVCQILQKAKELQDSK
UniProt Q9UNE7, sequence (Q9UNE7 whole entry): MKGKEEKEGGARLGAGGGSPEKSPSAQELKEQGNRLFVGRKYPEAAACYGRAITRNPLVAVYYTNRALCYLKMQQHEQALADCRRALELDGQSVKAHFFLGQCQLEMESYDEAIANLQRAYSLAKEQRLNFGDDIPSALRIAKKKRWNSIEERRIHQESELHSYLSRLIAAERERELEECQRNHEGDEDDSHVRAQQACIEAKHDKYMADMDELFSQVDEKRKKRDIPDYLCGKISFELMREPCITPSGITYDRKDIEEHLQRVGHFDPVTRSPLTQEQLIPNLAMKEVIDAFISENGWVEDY

With STUB1 (UniProt Q9UNE7), the NP40-soluble protein abundance runs as follows: (concentration: 0.1mM) 0.948 ± 0.056; (concentration: 0.5mM) 0.8985 ± 0.0031; (concentration: 1mM) 1.02 ± 0.1; (concentration: 2mM) 1.03 ± 0.027; (concentration: 4mM) 1.01 ± 0.078; (concentration: 6mM) 1.01 ± 0.012. Moreover, the NP40-soluble protein abundance was found to be 1.01 ± 0.049 (concentration: 8mM) and 1.03 ± 0.081 (concentration: 10mM).

Take TBC1D13 (UniProt Q9NVG8): the NP40-soluble protein abundance runs as follows: (concentration: 0.1mM) 0.962 ± 0.036; (concentration: 0.5mM) 0.985 ± 0.048; (concentration: 1mM) 0.927 ± 0.046; (concentration: 2mM) 0.896 ± 0.047; (concentration: 4mM) 0.857 ± 0.071; (concentration: 6mM) 0.866 ± 0.066. Also, the NP40-soluble protein abundance (concentration: 8mM) was found to be 0.847 ± 0.1 and the NP40-soluble protein abundance (concentration: 10mM) came out at 0.822 ± 0.089.

Take UniProt Q96MT7-2: the NP40-soluble protein abundance (concentration: 0.1mM) came to 1.09 ± 0.063; the NP40-soluble protein abundance (concentration: 0.5mM) turned out to be 0.959 ± 0.033; the NP40-soluble protein abundance (concentration: 1mM) turned out to be 1 ± 0.093; the NP40-soluble protein abundance (concentration: 2mM) was 0.863 ± 0.12; the NP40-soluble protein abundance (concentration: 4mM) was found to be 0.869 ± 0.04; the NP40-soluble protein abundance (concentration: 6mM) came to 0.915 ± 0.14. The NP40-soluble protein abundance (concentration: 8mM) worked out at 0.834 ± 0.052 and the NP40-soluble protein abundance (concentration: 10mM) amounted to 0.786 ± 0.082.

As for PEF1 (UniProt Q9UBV8), the NP40-soluble protein abundance by setting is: (concentration: 0.1mM) 0.946 ± 0.077; (concentration: 0.5mM) 0.888 ± 0.036; (concentration: 1mM) 0.995 ± 0.1; (concentration: 2mM) 0.994 ± 0.043; (concentration: 4mM) 1.03 ± 0.076; (concentration: 6mM) 0.993 ± 0.063. In addition, the NP40-soluble protein abundance reads like this: (concentration: 8mM) 0.891 ± 0.084; (concentration: 10mM) 1.02 ± 0.14.

On to UniProt Q9UII2, for which the NP40-soluble protein abundance by setting is: (concentration: 0.1mM) 0.946 ± 0.08; (concentration: 0.5mM) 0.972 ± 0.11; (concentration: 1mM) 1.01 ± 0.078; (concentration: 2mM) 0.936 ± 0.1; (concentration: 4mM) 0.875 ± 0.1; (concentration: 6mM) 0.908 ± 0.14. Moreover, the NP40-soluble protein abundance (concentration: 8mM) turned out to be 0.93 ± 0.07 and the NP40-soluble protein abundance (concentration: 10mM) is 0.963 ± 0.07.
